Experimental data from PubChem BioAssay (NCI).
This is part of a sample that, as a whole, favours compounds with a hit. Of some 83,000 tested, about 20% had one in any assay.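 Cells were grown in 96-well plates and exposed to the test compound at a single concentration for 48 hours; results are reported as percent growth, with values below 10 considered active.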 Unmarked numbers belong to inactive results. Calls of active or inactive are those of the source.

tested on: SK-MEL-5 melanoma; assay: NCI-60 one-dose screen, 48 h (100 = growth as untreated, 0 = no growth, -100 = all killed); settings: 10 µM unless noted
Description: Growth inhibition of the SK-MEL-5 human tumor cell line is measured as a screen for anti-cancer activity. Cells are grown in 96 well plates and exposed to the test compound for 48 hours. Compounds are tested at a single concentration, which is 10^-5 M for most compounds. The reported endpoint is percent growth (GI% or GIPRCNT), where numbers from 0 - 100% represent growth inhibition, and numbers from -100% - 0 represent cell death. For example, a value of 40 represents 60% growth inhibition. A value of 0 means no net growth occurred over the course of the experiment. A value of -40 indicates 40% of cells at the beginning of the experiment died by the end of the experiment. A value of -100 means all cells are dead at the end of the experiment.
NCI-60 Human Tumor Cell Lines Screen was performed using the standard one-dose NCI protocol, which is described in more detail at https://dtp.cancer.gov/discovery_development/nci-60/default.htm.
Compounds with GIPRCNT values below 10 were considered active. Activity score was based on GIPRCNT using the following formula: […]
Score is 0 for GIPRCNT values of 100 or above, 50 for GIPRCNT values of 0, and 100 for GIPRCNT values of -100.

SMILES	growth
COc1ccc(/C=C(/C(=O)N2CCN(c3ccc(C)cc3)CC2)c2cc(OC)c(OC)c(OC)c2)cc1N	-30.7% (active)
O=C(NCCO)C(F)(F)F	115%
O=C1/C(=C\c2cn(-c3nc(N4CCOCC4)nc(N4CCOCC4)n3)c3ccccc23)c2ccccc2N1c1c(Cl)cccc1Cl	83%
CC(CCN1CCN(CCC(C)CC(C)(C)C)C1CC(C)CC(C)(C)C)CC(C)(C)C (stereo not given)	108%
Oc1ccc2ccccc2c1/C=N\Nc1ccccn1	13.3%
COC(=O)[C@@H]1[C@H](O)[C@H](C)[C@H](O)[C@H](C)/C=C\C=C(C)C(=O)Nc2c(C)c(OC(C)=O)c3c(c2O)C(=O)C(C)=C2OCOC(=C23)C(C)=C[C@@](C)(O)[C@H](O)[C@@H](C)[C@H]1OC(C)=O	103%
COc1ccc(CNCCCN2C(=O)c3ccc4c5c(ccc(c35)C2=O)C(=O)N(CCCNCc2ccc(OC)c(OC)c2OC)C4=O)c(OC)c1OC	-97.9% (active)
CCCCCCCCCc1cc[n+](CC(=O)c2ccc([N+](=O)[O-])cc2)cc1	-77.8% (active)
COc1ccc(-c2nnc(SCC(=O)Nc3ccc(C(=O)/C=C/c4cc(OC)c(OC)c(OC)c4)cc3)n2-c2ccccc2)cc1OC	-14.6% [100 µM] (active)
Cc1ncc(C(=O)Nc2ccc(CN3CCN(C)CC3)c(C(F)(F)F)c2)cc1C#Cc1c(N)ncc2ccccc12	-99.6% (active)
CCN(CC)CCOC(=O)c1cccnc1	98%
Nc1ccc(N=Nc2ccccc2)c2cc(S(=O)(=O)O)ccc12	107%
Cc1ccc(NCc2cn(-c3ccc(C(=O)O)cc3)nc2-c2ccc(C(=O)O)cc2)cc1	108%
CCC(C)C1NC(=O)C(CC(C)C)NC(=O)C(C)NC(=O)C(C(C)C)NC(=O)C(CCCCN)NC(=O)C(CC(C)C)NC(=O)C(C(C)C)NC(=O)[C@H](C)NC(=O)C(C(C)CC)NC(=O)C(CCCN=C(N)N)NC(=O)C(CCCCN)NC(=O)C(CCCN=C(N)N)NC(=O)C(CCCCN)NC(=O)C([C@H](C)CC)NC(=O)C(CCCCN)NC1=O (stereo not given in full)	1.67% (active)
COc1cccc(NC(=O)NCCNc2nccc(-c3c(-c4ccc(F)cc4)nc4sccn34)n2)c1	61.6%
COc1ccc(/C=N/c2cc(C(C)(C)C)nn2-c2ccccc2)cc1	98%
COc1ccc(-c2nc(SCC(C)C)nc(Nc3ccc([N+](=O)[O-])cc3)c2C#N)cc1	96.3%
COc1ccc2sc(-n3nc4nc5n(c(=O)c4c3N)-c3ccccc3Sc3ccccc3-5)nc2c1	41.1%
O=C(NC1CCN(Cc2ccccc2)CC1)c1cc(-c2cccnc2)nc2ccc(Cl)cc12	50.2%
CC(C)CCCCCOC(=O)c1ccccc1SSc1ccccc1C(=O)OCCCCCC(C)C	96.2%

SMILES	growth
O=C(O)c1ccc(-c2nn(-c3ccc(C(=O)O)cc3)cc2CNc2ccc(Br)cc2)cc1	103%
O=c1c2c(c3ccccc3n1-c1ccccc1)NC(=S)NC2c1ccccc1 (stereo not given)	97.9%
Cn1cnc2nc[nH]c2c1=S	100%
CCCCCCCCCCCCOC(=N)N(C)C	109%
Cc1ncc(C(=O)Nc2ccc(CN3CCN(C)CC3)c(C(F)(F)F)c2)cc1C#Cc1c(N)ncc2ccc(F)cc12	-70.2% (active)
Cc1c(CN(C)C)cc(C(C)C)cc1C(C)C	104%
COC1(OC)N=C(N)C2(C#N)C3(C(=O)Nc4ccccc43)C12C#N (stereo not given)	81.8%
CCC(CCCN1C(=O)c2ccccc2C1=O)Nc1cc(OC)cc2cccnc12 (stereo not given)	89.9%
CC(=O)Oc1cc2ccccc2cc1C(C)C	101%
C/C=C(/C)C(=O)OC1C=C(CO)C(=O)C(OC(=O)C(C)(O)C(C)Cl)C1C(C)C (stereo not given)	-93% (active)
CCOC(=O)c1sc(NS(=O)(=O)c2ccccc2)nc1C	99.3%
COc1ccc2cn3c4ccc(O)cc4[nH]c(=O)c3c2c1	10.9%
COc1ccc(C(=O)NCCNc2nccc(-c3c(-c4ccc(F)cc4)nc4sccn34)n2)cc1	38.1%
CC(C)(C)c1ccc(OCCOC(=O)CBr)cc1	97%
C/C(CCC(=O)O)=N/Nc1ccc([N+](=O)[O-])cc1	46.3%
CC(=O)NNC(=O)c1sc(NC(C)=O)nc1C	103%
CC1(C)CC(=O)C2=C(C1)Oc1nc(N)c(C#N)c(N)c1C2c1ccc(F)cc1 (stereo not given)	91.6%
CCCCCCCCC1OC1CCCCCCCC(=O)O (stereo not given)	98%
CCc1c(C)c2ccc(OCC(=O)N=Nc3c(O)[nH]c4ccccc34)c(C)c2oc1=O	34.2%
N=C(c1ccccc1)N(Cc1ccccc1)Cc1ccccc1	104%
